CYP2C9 activ: human CYP2C9 activators, primary screen, biochemical, luminescence. recombinant CYP2C9, luciferin-H conversion; active compounds read high; factor 1 = untreated enzyme, 0 = blocked. activation factor at 5 µM. 96,000 tested, 1.4% active;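 active = activation factor of 2 or more for CYP2C9 at a 5 µM dose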;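 note: 0 = sulfaphenazole-blocked wells and 1 = vehicle-only wells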
Target sequence (P11712 whole entry, looked up): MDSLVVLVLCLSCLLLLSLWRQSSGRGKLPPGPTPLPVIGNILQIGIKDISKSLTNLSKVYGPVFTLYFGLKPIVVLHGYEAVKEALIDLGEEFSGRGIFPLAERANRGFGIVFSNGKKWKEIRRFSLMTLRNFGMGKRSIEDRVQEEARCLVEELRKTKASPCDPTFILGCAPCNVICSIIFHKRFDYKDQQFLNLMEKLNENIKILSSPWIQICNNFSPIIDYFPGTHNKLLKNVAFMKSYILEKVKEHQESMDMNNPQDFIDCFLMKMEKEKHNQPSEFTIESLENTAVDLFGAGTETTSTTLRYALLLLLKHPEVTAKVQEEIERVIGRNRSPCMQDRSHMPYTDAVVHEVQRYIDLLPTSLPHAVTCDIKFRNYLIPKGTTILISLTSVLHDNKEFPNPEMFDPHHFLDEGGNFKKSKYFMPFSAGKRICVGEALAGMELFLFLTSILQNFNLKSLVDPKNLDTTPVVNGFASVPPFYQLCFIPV
Measles CPE: compounds protecting cells from measles virus cytopathic effect, primary screen, measles RdRp inhibitor project, single point, MLSMR library, absorbance | Measles virus-infected cells, CPE protection | protection (pct of control), % at 4 µM | 140,000 tested, 1.5% active; in the data active = protection mostly above about 24%, no sharp cut-off; inactive = mostly below about 26%
CYP2C19 inhib: blockers of cytochrome P450 2C19 activity – biochemical, luminescence, ADME assay, primary screen; P33261; CYP2C19 Supersomes, luciferin-H EGE luminescence, 30 min; inhibition, % at 5 µM; 96,000 tested, 21% active; AID 778, 2007;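 active = CYP2C19 inhibition above a set limit at 5 µM in the primary screen, cut at about 50% in these data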;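 note: plate controls were negative control wells for no effect and 2.5 mM tranylcypromine positive control for full effect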
CYP2C9 inh: blockers of cytochrome P450 2C9 activity – biochemical, luminescence, ADME assay, primary screen; inhibition, % at 5 µM; AID 777, 2007; CYP2C9 Supersomes, luciferin-H conversion; P11712; 96,000 tested, 20% active;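 active = blocking of liver enzyme CYP2C9 beyond about 50% at 5 µM, limit read from the data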
CYP2C19 act: human CYP2C19 activators, primary screen, biochemical, luminescence. Cytochrome P450 2C19 (Homo sapiens), P33261. recombinant CYP2C19, luciferin-H EGE luminescence; active compounds read high; 0 = fully inhibited enzyme, 1 = untreated enzyme. activation factor at 5 µM. 96,000 tested, under 10 active. AID 1025, 2008;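 active = activation factor of at least 2 at 5 µM in the primary screen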;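 note: 0 = wells with 2.5 mM tranylcypromine and 1 = vehicle-only wells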
Active calls of the source: *; . = no result shown. Only some compounds are listed: those with a hit (about 22% of all), similar ones and a draw of the others.

SMILES	CYP2C9 activ	Measles CPE	CYP2C19 inhib	CYP2C9 inh	CYP2C19 act
O=C(c1ccccc1)c1coc2ccc(O)c(Cl)c12	0.4	4	90*	64*	0.1
CC(=O)c1cccc(NC(=O)C2CCN(S(=O)(=O)c3cccs3)CC2)c1	0.3	13	92*	68*	0.1
COc1cccc(OCC(=O)Nc2cc(Cl)ccc2Oc2ccccc2)c1	.	3	.	.	.
CC(NS(=O)(=O)c1ccccc1)C(c1cccs1)N1CCN(C)CC1 (stereo not drawn)	1	5	63*	3	0.4
O=c1[nH]c(SCc2cccc(F)c2)nc2c1CCCC2	.	9	.	.	.
Cc1ccc(Cl)cc1N1CCN(C(=O)C2(S(=O)(=O)c3ccc(Cl)cc3)CC2)CC1	0.1	5	84*	89*	0.2
CC(=O)Nc1ccc(/C=N/NC(=O)c2cc3cc(C)ccc3nc2C)cc1	0.7	15	24	26	0.8
CNC(=O)c1nc(C)n(-c2cc(Cl)ccc2Cl)n1	1.1	2	-8	-13	1.1
O=C(Nc1ccc(Cl)cc1)OCCn1nnnc1C(c1ccccc1Cl)N1CCOCC1 (stereo not drawn)	0.5	5	46	54*	0.5
CN(c1ccccc1C(=O)Nc1cccc(Cl)c1Cl)S(C)(=O)=O	0.7	2	65*	28	0.4
COC(=O)c1ccc(COC(=O)c2ccc(S(=O)(=O)N3CCC(C)CC3)cc2)o1	0.3	7	27	69*	0.7
COc1ccc(S(=O)(=O)N(Cc2ccccc2)Cc2nc(-c3ccccc3)no2)cc1	0.1	24	87*	92*	0.1
Cc1ccc(SCC(=O)NCC(C)C)cc1	0.5	32	75*	50*	0.3
Cc1ccc(C2C(C#N)=C(N)SC(N)=C2C#N)cc1	0.5	21	24	48	0.8
O=C(CSC1=NCCS1)Nc1cccc2ccccc12	1	11	20	3	0.8
COC(=O)c1ccc2c(c1)C(C)(C)C(/C=C/c1ccc(O)cc1)=[N+]2C	0	-2	95*	99*	0.1
Nc1nnnn1/N=C/C=C/c1ccccc1	0.8	12	13	21	0.9
CCn1c(SCC(=O)Nc2nc(-c3ccc(C)cc3)cs2)nnc1-c1ccccc1	0.2	29	42	85*	0.6
C=CCn1c(SCC(=O)NC2CCCCC2)nnc1-c1sc(N)nc1C	0.7	13	1	33	1
CSC1CCCCC1(O)CSc1nc2ccccc2o1 (stereo not drawn)	0.6	11	29	38	0.7
CCCC1CC(c2csc(N)n2)CCO1 (stereo not drawn)	0.2	6	80*	76*	0.2
CCOC(=O)c1cccnc1SCC(=O)NCc1ccccc1	0.1	16	98*	92*	0
O=C(CC1CCCCC1)c1c(O)c2ccccc2oc1=O	0.7	25	-6	28	1.1
Cc1nn(Cc2ccccc2)c(C)c1C(=O)OCC(=O)c1cc(C)n(CC(F)(F)F)c1C	0.9	6	53*	10	0.5
CCOc1ccccc1C1C(C(=O)Nc2ccccc2OC)=C(C)Nc2nc(CCCO)nn21 (stereo not drawn)	0.7	1	37	25	0.6
SMILES	CYP2C9 activ	Measles CPE	CYP2C19 inhib	CYP2C9 inh	CYP2C19 act
CCN(CC)S(=O)(=O)c1ccc(NC(=O)Cn2c(=O)sc3ccccc32)cc1	0.3	12	-7	70*	1.1
Cc1ccc(/C(COc2ccccc2O)=N\O)cc1	0.6	2	76*	41	0.2
CC(C)C(C)NC(=O)CSc1nc2scc(-c3ccco3)c2c(=O)n1-c1ccccc1 (stereo not drawn)	0.6	1	3	37	1
COc1ccc(NC(=O)CCn2cccc2)cc1	1	2	51*	3	0.5
CCCCOc1ccc(/C=C/C(=O)NCCc2nc3ccccc3[nH]2)cc1	0.7	15	32	34	0.7
CCOC(=O)c1cnn(-c2ccccc2)c1-c1ccccc1	0.6	3	48	44	0.5
COC(=O)CCNS(=O)(=O)c1ccc2ccccc2c1	.	17	.	.	.
O=C(O)c1ccc(Sc2nnnn2-c2ccccc2)c([N+](=O)[O-])c1	0.9	30	-1	10	1
Cc1ccc(C)c(N2CCN(C(=O)C3CCCN(S(=O)(=O)c4cnc[nH]4)C3)CC2)c1 (stereo not drawn)	1	33	-4	0	1
COc1ccc(C(=O)NCc2nnc(SC)n2C2CCCCC2)cc1	.	5	.	.	.
CCOC(=O)N1CCC(Nc2ncnc3c2cnn3-c2ccc(Cl)cc2)CC1	0.9	12	11	6	0.9
COc1ccc(C(=O)NCCn2cc(SCC(=O)Nc3cc(C)on3)c3ccccc32)cc1OC	0.6	5	56*	45	0.4
CCOC(=O)N1CCN(CC(O)COCc2ccc(OC)c(OC)c2)CC1 (stereo not drawn)	.	4	.	.	.
O=C1CCCCC1C(Nc1ccc(Br)cc1)c1ccccc1 (stereo not drawn)	0.4	15	49	62*	0.5
CCC(C)c1ccc(NC(=O)CC(C)=O)cc1 (stereo not drawn)	0.8	2	14	15	0.9
CN(CC(=O)N1CCN(c2ccccc2)CC1)S(=O)(=O)c1cnc[nH]1	0	4	92*	100*	0.1
Cc1ccc(Cn2c(SCC(=O)Nc3cccc(C)n3)nc3c2c(=O)n(C)c(=O)n3C)cc1	0.7	.	14	30	0.9
CCOC(=O)C1CCN(Cc2ccc(F)cc2F)CC1	0.8	15	37	22	0.6
COc1ccc(S(=O)(=O)Cc2ccc(C(=O)NCc3cccs3)o2)cc1	0.4	6	27	60*	0.7
Cc1nn(CC#N)c(=O)n1-c1ccc(F)cc1	1	6	2	0	1
Cc1ccc2c(c1)nnn2C1CCN(S(=O)(=O)c2ccc(C(=O)N3CC(C)CC(C)C3)cc2)CC1 (stereo not drawn)	0.1	6	98*	88*	0
Cc1ccc(C2NNC(=O)C2NC(=O)c2ccccc2)cc1 (stereo not drawn)	0.8	22	60*	23	0.4
CC(=O)Nc1nc(SCc2ccc(Cl)cc2Cl)n[nH]1	1	12	19	0	0.8
CC(C)CCNC(=O)c1ccc(CSCc2cccc(F)c2)o1	0.6	22	28	44	0.7
O=C(O)CN1C(=O)C2(OCCCO2)c2ccccc21	1	5	-5	1	1.1
Cc1cccc(N(CC(=O)NC2CCCCC2)C(=O)c2ccc(C)s2)c1	0.4	0	40	60*	0.6
COc1ccccc1-c1nnc(SC2CCc3ccccc3NC2=O)s1 (stereo not drawn)	.	25	.	.	.
Cc1ccc(CNC(=O)CSc2ccc(-c3ccco3)nn2)cc1	.	23	.	.	.
O=c1c2ccccc2ncn1Cc1nc2ccccc2s1	0.2	8	82*	77*	0.2
N#CC1=C(N)c2ccccc2CC12CCCCC2	0.2	10	41	78*	0.6
